Test results reported in paper PMC7826789 (International Journal of Molecular Sciences, 2021).

Key:
Details in all cases: Compound Concentration (nM):1000
CDK3 = tested on: CDK3
CDK4-cyclinD1 = tested on: CDK4-cyclinD1
CDK4-cyclinD3 = tested on: CDK4-cyclinD3
CDK4 = tested on: CDK4
CDK5 = tested on: CDK5
CDK7 = tested on: CDK7
CDK8 = tested on: CDK8
CDK9 = tested on: CDK9
CDKL1 = tested on: CDKL1
CDKL2 = tested on: CDKL2
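Note: KINOMEscan scanMAX binding as percent activity remaining versus control; lower means stronger binding.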

Row | Structure (SMILES) | Percent Control (CDK3) [%] | Percent Control (CDK4-cyclinD1) [%] | Percent Control (CDK4-cyclinD3) [%] | Percent Control (CDK4) [%] | Percent Control (CDK5) [%] | Percent Control (CDK7) [%] | Percent Control (CDK8) [%] | Percent Control (CDK9) [%] | Percent Control (CDKL1) [%] | Percent Control (CDKL2) [%]
1 | COc1ccc(COc2ccc(Cc3cnc(N)nc3N)cc2OC)cc1 [GW632580X] | 100 | 99 | 93 | 94 | 93 | 100 | 100 | 100 | 82 | 100
2 | COc1ccc2cc(-c3c(-c4ccncc4)nc(-c4ccc(S(C)(=O)=O)cc4C)n3C)ccc2c1 [SB-633825] | 100 | 68 | 90 | 91 | 95 | 85 | 78 | 74 | 87 | 100
3 | COc1cc(N2CCN(C(C)C)CC2)ccc1Nc1nc(Nc2ccc(F)cc2C(=O)NC[C@@H](O)CO)c2cc[nH]c2n1 [GSK1392956A] | 100 | 85 | 100 | 89 | 100 | 93 | 100 | 100 | 100 | 100
4 | CCn1c(-c2nonc2N)nc2c(C#CC(C)(C)O)nc(OCCNC)cc21.Cl [GSK949675] | 100 | 100 | 92 | 100 | 85 | 88 | 100 | 100 | 90 | 100
5 | COc1cc(C)c(N(C)C(=O)CN(C)C)cc1Nc1nc(Nc2cccc(F)c2C(N)=O)c2cc[nH]c2n1 [GSK2219385] | 92 | 89 | 100 | 90 | 100 | 73 | 100 | 100 | 79 | 100
6 | CN(C)CCNC(=O)Nc1ccc(N(C)c2ccnc(Nc3ccc(CS(C)(=O)=O)cc3)n2)cc1.Cl [GW830900A] | 100 | 81 | 100 | 97 | 85 | 65 | 75 | 98 | 88 | 28
7 | Cl.O=C(O[C@H]1CN[C@H](C#Cc2cc3ncnc(Nc4ccc5c(cnn5Cc5ccccc5)c4)c3s2)C1)N1CCOCC1 [GSK200398A] | 100 | 68 | 100 | 100 | 100 | 78 | 84 | 87 | 88 | 92
8 | CC1=C(C(=O)Nc2ccc3[nH]ncc3c2)C(c2ccc(Cl)c(Cl)c2)CC(=O)N1 (centres unmarked) [GSK299115A] | 100 | 74 | 100 | 80 | 100 | 83 | 47 | 100 | 96 | 80
9 | Nc1ncnc2occ(-c3ccc(NC(=O)Nc4cc(C(F)(F)F)ccc4F)cc3)c12 [GW770249X] | 39 | 96 | 100 | 100 | 63 | 4.4 | 0 | 70 | 93 | 31
10 | NS(=O)(=O)c1ccc(N/N=C2\C(=O)Nc3ccc(Cl)cc32)cc1 [GW280670X] | 100 | 77 | 100 | 100 | 100 | 100 | 100 | 100 | 96 | 78
11 | NS(=O)(=O)c1ccc(N/N=C2\C(=O)Nc3ccc(C(=O)NCc4ccncc4)cc32)cc1 [GW300657X] | 66 | 13 | 12 | 84 | 77 | 13 | 75 | 100 | 46 | 99
12 | Cc1cc(O)cc(C)c1/C=C/c1cncc(C(N)=O)c1 [GW435821X] | 100 | 97 | 100 | 100 | 100 | 100 | 72 | 100 | 100 | 100
13 | CN(C)c1cc2c(Nc3ccc4c(cnn4Cc4ccccc4)c3)ncnc2cn1 [GW282974X] | 100 | 81 | 84 | 89 | 39 | 82 | 100 | 100 | 75 | 100
14 | CC(C)COC(=O)c1ccc2c(c1)/C(=C/Nc1ccc(S(N)(=O)=O)cc1)C(=O)N2 [GW416981X] | 42 | 3.8 | 13 | 91 | 36 | 3.7 | 86 | 100 | 52 | 24
15 | COC(=O)Nc1nc2ccc(Oc3ccc(NC(=O)Nc4cc(C(F)(F)F)ccc4F)cc3)cc2s1.Cl [GW693917A] | 100 | 96 | 90 | 100 | 100 | 9.3 | 20 | 86 | 73 | 0
16 | NS(=O)(=O)c1ccc(N/N=C2\C(=O)Nc3ccc(-c4cnco4)cc32)cc1 [GW276655] | 47 | 29 | 31 | 94 | 81 | 32 | 100 | 93 | 39 | 49
17 | C[C@@H](Oc1cc(-n2cnc3ccc(OC4CCN(C)CC4)cc32)sc1C(N)=O)c1ccccc1Cl [GSK579289A] | 90 | 100 | 69 | 94 | 100 | 70 | 100 | 100 | 53 | 100
18 | COc1cc2ncn(-c3cc(O[C@H](C)c4ccccc4Cl)c(C(N)=O)s3)c2cc1OC [GSK237701A] | 100 | 81 | 100 | 86 | 100 | 76 | 48 | 100 | 94 | 86
19 | O=C(Nc1n[nH]c2nc(-c3ccc(O)cc3)c(Br)cc12)C1CC1 [SB-725317] | 16 | 2.5 | 4.4 | 100 | 100 | 19 | 100 | 95 | 98 | 60
20 | CCS(=O)(=O)c1ccc(OC)c(Nc2ncc(-c3cccc(F)c3)o2)c1 [GW621970X] | 100 | 99 | 100 | 100 | 100 | 85 | 100 | 100 | 100 | 100
